This is an account of results in ChEMBL document CHEMBL1157539, “Thousands of chemical starting points for antimalarial lead identification” (Nature, 2010).

Molecules are shown by their SMILES.

Common to all, as to type: functional
Assay [1] deals with Plasmodium falciparum. Put plainly: GSK_TCMDC: Inhibition of Plasmodium falciparum 3D7 in whole red blood cells, using parasite LDH activity as an index of growth. Test compounds present at 2uM.
Assay [2] deals with Plasmodium falciparum. As to the kind of experiment: GSK_TCMDC: Inhibition of Plasmodium falciparum Dd2 in whole red blood cells, using parasite LDH activity as an index of growth. Test compounds present at 2uM.
Assay [3] concerns HepG2. As to the kind of experiment: GSK_TCMDC: Percent inhibition of human HepG2 cell line. Test compounds present at 10uM.

Turning to `C#CCCOc1ccc2ccccc2c1CNCCCCCCNCc1c(OCCC#C)ccc2ccccc12`, the Inhibition in assay [1] was 100%; in assay [2], 65%; in assay [3], 100%.
In the case of `CN(C)C(=O)CC(=O)NCc1c(Cl)cccc1Cl`, the Inhibition turned out to be 95% in assay [1], 2% in assay [2] and 2% in assay [3].
As for `CCOC(=O)c1cccc(NC(=N)Nc2nc(C)cc(NCCc3ccccc3)n2)c1`, the values for the Inhibition in assay [1], in assay [2] and in assay [3] were 100%, 72% and 21%, respectively.
Taken in the same sequence, the figures for `COc1ccc(S(=O)(=O)N(CCCN2CCN(C)CC2)Cc2csc(-c3ccc(CNCc4ccccc4)cc3)n2)cc1.O=C(O)C(F)(F)F` were 88%, 86% and 10%.
In the case of `CCN(CC)/C(=N\C(=N)NCCCCCCNC(=N)/N=C(\Nc1ccc(Cl)cc1)N(CC)CC)Nc1ccc(Cl)cc1`, the figures for the Inhibition in assay [1], in assay [2] and in assay [3] were 97%, 96% and 1%, respectively.
For `O=C(NCc1ccc(F)cc1)Nc1cccc(-c2ccc(-c3nc4ccccc4[nH]3)cc2)c1`, in that order: 100%, 49% and 45%.
On to `O=C(Nc1ccccc1)Nc1cccc(-c2cc(CNCCc3ccccc3)sc2-c2ccncc2)c1`, for which the Inhibition came to 100% in assay [1], 84% in assay [2] and 14% in assay [3].
Taken in the same sequence, the figures for `CC(C)CC(NC(=O)c1cc2ccccc2s1)C(=O)N1CCCCCC1c1ccc(C(C)(C)C)cc1` (stereo not given) were 91%, 39% and 23%.
As to `CC(Oc1ccc(C(=O)c2ccc(F)cc2)cc1)C(=O)N1CCc2ccccc21` (stereo not given), the values for the Inhibition in assay [1], in assay [2] and in assay [3] were 95%, 95% and 9%, respectively.
On to `O=S(=O)(Nc1ccc(CCN2CCC(N3CCCCC3)CC2)cc1)c1cccc2cccnc12`, for which the Inhibition in assay [1] stood at 100%; in assay [2], 45%; in assay [3], 14%.
For `COc1ccc(-c2cnc(NCc3ccccc3)nc2)cc1CNC1CCN(C)CC1.O=C(O)C(F)(F)F`, in that order: 96%, 64% and 19%.
Taken in the same sequence, the figures for `O=C(c1cccc(-c2ccc(-c3nc4cc(F)ccc4[nH]3)s2)c1)N1CCCCC1CN1CCC(O)C1` (stereo not given) were 100%, 85% and 23%.
Taken in the same sequence, the figures for `O=C(Cc1cccc2ccccc12)NC1CCN(c2ccnc3cc(Cl)ccc23)C1.O=C(O)C(F)(F)F` (stereo not given) were 82%, 97% and 13%.
Take `CCNc1cc(C(=O)N[C@@H](Cc2ccccc2)[C@H](O)CNCCC(C)(C)C)c(F)c(N2CCCCS2(=O)=O)c1.O=CO`: the Inhibition in assay [1] is 98%; in assay [2], 93%; in assay [3] it was 2%.
For `CCCc1cc(C)ccc1OCCCON1C(NC(=O)OCC)=NC(NC(=O)OCC)=NC1(C)C`, in that order: 95%, 97% and 62%.
Taken in the same sequence, the figures for `O=C(NCCc1ccc(Cl)c(Cl)c1)[C@@H]1CCCN1C(=O)c1ccc(O)c(-c2ccc(Cl)c(Cl)c2)c1` were 99%, 99% and 0%.
For the compound `COc1ccc(CNCc2ccc(-c3ccc(-c4nc5cc(F)ccc5[nH]4)cc3)cc2)cc1.O=C(O)C(F)(F)F`, the Inhibition stood at 99% in assay [1], 83% in assay [2] and 70% in assay [3].
Turning to `c1ccc(COc2ccc(Nc3ncnc4cnc(-c5ccc(CNc6cccnc6)o5)cc34)cc2)cc1`, the Inhibition in assay [1] amounted to 96%; in assay [2] it was 19%; in assay [3], 2%.
Taken in the same sequence, the figures for `COc1ccc(C2CC(c3ccccc3)=NN2C(=O)c2ccc(Br)o2)cc1` (stereo not given) were 96%, 45% and 6%.
Consider `COc1ccc(N2CCN(CCCCNC(=O)c3ccc(NC(=O)c4ccc(C(F)(F)F)cc4)cc3)CC2)c(OC)c1`, for which the results for the Inhibition in assay [1], in assay [2] and in assay [3] were 100%, 8% and 4%, respectively.
For `O=C(NC1CCN(c2ccnc3cc(Cl)ccc23)C1)c1cccc(F)c1.O=C(O)C(F)(F)F` (stereo not given), in that order: 95%, 98% and 30%.
Taken in the same sequence, the figures for `N#Cc1ccc(N2CCN(Cc3ccc(-c4ccc(-c5nc6cc(F)ccc6[nH]5)s4)cc3)CC2)nc1.O=C(O)C(F)(F)F` were 100%, 78% and 12%.
Taken in the same sequence, the figures for `CN1CCN(CCCN(Cc2csc(-c3ccc(CNCc4ccccc4)cc3)n2)S(=O)(=O)c2ccccc2Cl)CC1.O=C(O)C(F)(F)F` were 93%, 81% and 13%.
With `CC(C)CNC(=O)c1cncc(-c2ccc(CNCCCc3ccccc3)cc2)c1.O=C(O)C(F)(F)F`, the results for the Inhibition in assay [1], in assay [2] and in assay [3] were 100%, 73% and 28%, respectively.
As for `Cl.N#Cc1cccc(-c2ccc(C(=O)Nc3ccc4c(c3)CCN(C3CCC3)CC4)cn2)c1`, the Inhibition in assay [1] is given as 96%; in assay [2], 5%; in assay [3], 26%.
For `O=C(Nc1ccc(F)cc1)NC1CCN(CCCCCNC(=O)C2CC2c2ccc(Cl)c(Cl)c2)CC1` (stereo not given), in that order: 100%, 20% and 46%.
Regarding `O=C(NCCCCCN1CCC(c2c[nH]c3ccccc23)CC1)Nc1ccc(Cl)cc1Cl`, the results for the Inhibition in assay [1], in assay [2] and in assay [3] were 99%, 15% and 71%, respectively.
With `COc1ccc2[nH]c(C)cc(=NN=Cc3cc(C)ccc3O)c2c1`, the Inhibition in assay [1] is recorded as 100%; in assay [2], 100%; in assay [3], 78%.
`CCCCN(C)CC#Cc1ccc2[nH]c(C)c(Cl)c(=O)c2c1`: the Inhibition in assay [1] turned out to be 98%; in assay [2], 97%; in assay [3] it was 0%.
Turning to `Cc1c(S(=O)(=O)Nc2ccc3nccc(N4CCN[C@H](C)C4)c3c2)sc2ccc(Cl)cc12.Cl`, the Inhibition was 96% in assay [1], 0% in assay [2] and 16% in assay [3].

Broadly, the Inhibition is the change of the read-out against control, counted positive when it falls.
